# From PubChem
# Sampled rows, rich in hits. Any-hit rate of the full collection: about 2.9%.
# NSD2 inh = inhibitors of human histone methyltransferase NSD2 | NSD2 peptide methylation, AlphaScreen, 120 min | inhibition, % at 12.5 µM | O96028 | hit rate 0.54% among 310,000 | AID 743445; in the data active means inhibition above about 50%
# Target sequence (O96028 whole entry, looked up): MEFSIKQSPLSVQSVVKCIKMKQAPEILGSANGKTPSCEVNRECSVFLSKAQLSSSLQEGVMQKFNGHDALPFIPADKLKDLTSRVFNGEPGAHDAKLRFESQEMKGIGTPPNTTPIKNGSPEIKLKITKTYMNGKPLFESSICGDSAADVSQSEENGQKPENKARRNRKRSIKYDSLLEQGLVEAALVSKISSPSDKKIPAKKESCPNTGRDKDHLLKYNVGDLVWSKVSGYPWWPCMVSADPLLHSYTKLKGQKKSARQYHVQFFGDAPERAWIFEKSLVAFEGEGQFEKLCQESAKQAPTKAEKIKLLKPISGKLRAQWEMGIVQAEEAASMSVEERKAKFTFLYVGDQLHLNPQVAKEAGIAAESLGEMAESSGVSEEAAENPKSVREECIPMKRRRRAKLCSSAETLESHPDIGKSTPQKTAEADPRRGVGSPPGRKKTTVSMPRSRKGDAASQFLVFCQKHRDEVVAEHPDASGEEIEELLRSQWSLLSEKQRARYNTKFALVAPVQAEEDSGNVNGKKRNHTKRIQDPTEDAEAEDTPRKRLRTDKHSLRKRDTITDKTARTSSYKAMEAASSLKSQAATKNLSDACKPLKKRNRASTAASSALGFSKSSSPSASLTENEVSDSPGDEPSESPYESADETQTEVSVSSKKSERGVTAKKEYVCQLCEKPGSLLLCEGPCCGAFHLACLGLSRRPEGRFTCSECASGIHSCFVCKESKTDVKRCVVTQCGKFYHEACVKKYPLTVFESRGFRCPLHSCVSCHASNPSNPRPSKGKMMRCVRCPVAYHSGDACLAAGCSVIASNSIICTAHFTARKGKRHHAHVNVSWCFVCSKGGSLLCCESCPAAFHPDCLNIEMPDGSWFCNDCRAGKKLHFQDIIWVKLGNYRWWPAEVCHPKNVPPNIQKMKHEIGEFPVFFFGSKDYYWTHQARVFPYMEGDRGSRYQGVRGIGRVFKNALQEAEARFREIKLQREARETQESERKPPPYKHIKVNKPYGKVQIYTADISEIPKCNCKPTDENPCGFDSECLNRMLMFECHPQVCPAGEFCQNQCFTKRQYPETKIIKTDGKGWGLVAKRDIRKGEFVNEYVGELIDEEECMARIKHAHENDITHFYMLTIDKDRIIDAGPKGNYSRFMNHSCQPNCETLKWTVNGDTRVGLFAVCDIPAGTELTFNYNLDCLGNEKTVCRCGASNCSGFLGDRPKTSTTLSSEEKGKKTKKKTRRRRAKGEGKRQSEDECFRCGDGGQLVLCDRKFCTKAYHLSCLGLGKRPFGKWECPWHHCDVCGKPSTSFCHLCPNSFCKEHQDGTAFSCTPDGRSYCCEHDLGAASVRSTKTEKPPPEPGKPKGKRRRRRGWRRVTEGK
# PfHsp90 set2 = growth inhibition of yeast expressing Plasmodium Hsp90; S. cerevisiae expressing PfHsp90, BacTiter-Glo ATP, 48 h; yeast lacking PDR1 and PDR3 efflux regulators; inhibition, % at 9.4 µM; hit rate 0.32% among 310,000; AID 504621;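 active means every replicate shows inhibition above about 80%, whatever the replicate mean, limit read from the data; inconclusive means mean inhibition reaches the set limit but some replicate falls short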;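 further: 0% = DMSO neutral controls and 100% = 20 µM radicicol positive controls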
# MITF TRPM1 inh = inhibitors of MITF-driven TRPM1 promoter in melanoma cells. AID 488899. inhibition, % at 12.5 µM. SK-MEL-5 TRPM1 promoter luciferase, 24 h. hit rate 0.83% among 330,000;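 active means mean inhibition across replicates of 60% or more, whatever share of single replicates reaches that level; inconclusive means some that reach 60%, reason not given; inactive means mean inhibition across replicates below 60%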
# Glyco luc inh = blocks N-linked glycosylation in D54 reporter cells. D54 ERlucT glycosylation luciferase reporter, 24 h; percent of 100 nM tunicamycin response. reporter increase, % at 12.5 µM. hit rate 0.23% among 360,000. AID 588692;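 active means mean luciferase reporter signal, scaled so untreated is 0 and the glycosylation-blocking control 100, at or above a set limit in every replicate; inconclusive means mean reaches the limit but not every replicate does; inactive means mean below the limit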;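 further: luciferase carries N-glycosylation sites so blocking glycosylation raises the light; 0% = median of neutral control wells and 100% = median of 100 nM tunicamycin wells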
# MITF act = MITF TRPM1 promoter activation in melanoma cells | hit rate 0.75% among 300,000 | activation, % at 12.5 µM | SK-MEL-5 TRPM1-promoter luciferase, 24 h; % of positive control, neutral wells = 0;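 active means mean activation of at least 80% with every replicate also reaching 80%; inconclusive means mean reaches 80% but some replicate falls short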;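 further: 0% = neutral control wells and 100% = parthenolide positive control wells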
# Wnt act = activates Wnt/beta-catenin signaling in a reporter cell assay; hit rate 1.2% among 300,000; activator, plate reader; AID 743398; activation, % at 9.35 µM; in the data active means activation above about 30%, passing the limit was not always enough; inconclusive means no clear call, values can overlap the other calls;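 further: 0% = neutral control wells and 100% = positive control wells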
# Numbers without * were called inactive; ? = inconclusive; . = not tested or not shown.
SMILES,NSD2 inh,PfHsp90 set2,MITF TRPM1 inh,Glyco luc inh,MITF act,Wnt act
COc1cccc(C(=O)N[C@H](C(=O)N2CCC[C@H]2C(=O)NCCc2ccccc2Cl)c2ccccc2)c1,.,.,.,.,.,-3.7
COc1ccc(NC(=O)Nc2ccc(N3CCOCC3)c3nonc23)c(OC)c1,26.0,-2.9,-10.6,0.9,9.5,-1.0
CCOc1cc(/C=C2\N=C(SC(C)C(N)=O)N(c3ccc(OC(F)F)cc3)C2=O)ccc1O (stereo not given),-1.4,20.4,1.6,-3.0,-6.0,-0.9
O=C(Nc1ccc([N+](=O)[O-])cn1)c1cccnc1,-1.0,-11.0,-1.8,0.3,.,-2.7
CCOCCCNC(=O)/C(C#N)=C/c1ccc([N+](=O)[O-])o1,1.6,-5.5,61.4*,19.5,-62.3,0.7
Cc1ccc(C2c3c(n[nH]c3C)C(=O)N2c2ccccc2)cc1 (stereo not given),-0.2,.,.,.,.,-1.6
O=C(COC(=O)c1cccc(O)c1)c1ccccc1,-0.3,-15.7,-80.3,-2.7,78.9,52.7*
C(=N\N1CCN(c2ccccc2)CC1)/c1ccccc1,.,20.7,-82.6,-1.3,90.7*,-1.9
COc1ccc(CS(=O)(=O)/C(Cl)=C(/Cl)C(=O)Nc2ccc(OC)nc2)cc1,.,-51.3,94.0*,-18.2,-93.0,.
O=C(/C=C/c1cccs1)NNC(=O)c1cccc([N+](=O)[O-])c1,0.7,-6.1,11.1,0.2,-8.9,-2.1
CCc1ccc2oc(C(=O)Nc3nonc3C)c(C)c2c1,-1.1,-29.9,-53.5,-15.4,49.7,44.4*
S=C(Nc1ccc(Cl)cc1Cl)NC1CCCCC1,-2.1,13.2,-105.6,-1.3,107.4*,.
COC(=O)c1cc2c(c3c4ccccc4n(S(=O)(=O)c4cccc(C)c4)c13)C(=O)N(C)C2,.,.,.,.,.,0.5
Cc1cc2c(nc1C)CCCN2Cc1ccc(Br)cc1,.,.,.,.,.,4.9
COc1ccc(NC(=O)c2cccc(OS(=O)(=O)N(C)C)c2)cc1,-1.3,-18.4,-38.5,-8.0,49.1,54.7*
COc1ccc(NC(=O)c2c(NC(=O)CCC(=O)O)sc(-c3ccccc3)c2C)cc1,.,-1.7,-1.8,-0.4,2.3,34.1*
O=C(NCCc1c[nH]c2ccccc12)OC1CC2CC1[C@H]1CCCCN1C2=O (stereo not given in full),.,.,.,.,.,-0.4
CSc1ccc(/C=N/N2CCN(C)CC2)cc1,2.2,-13.4,-48.6,-3.1,49.2,32.3*
Cc1ccc(-c2cc(NC(=O)c3ccccc3)on2)cc1,-2.0,11.9,-71.1,-3.4,75.0,34.3*
CC(C)C(=O)Nc1ccc(-c2nc3ncccc3o2)cc1,14.6,1.3,-26.3,-15.1,.,37.4*
O=[N+]([O-])c1ccccc1-c1ccc(/C=N/n2cnnc2)o1,7.3,0.7,0.7,0.0,-2.5,.
COc1c(Cl)cnn(-c2ccccc2)c1=O,-0.7,15.4,4.0,2.8,-7.9,.
NCCc1c(-c2ccccc2)n(-c2ccccc2)c2ccccc12,60.5*,-6.9,44.0,5.1,-52.6,-1.4
Cc1cccc([C@@H]2[C@@H]3C(=O)N(Cc4ccccc4)C(=O)[C@@H]3[C@]3(Cc4ccccc4)C(=O)N(c4ccccc4)C(=O)N23)c1,.,12.6,.,?,?,-4.0
Cc1cc(NC(=O)c2ccc3sc([C@@H]4O[C@H](CO)[C@H](O)[C@H](O)[C@H]4O)nc3c2)n(C)n1,-1.7,.,.,1.4,.,-1.6
SMILES,NSD2 inh,PfHsp90 set2,MITF TRPM1 inh,Glyco luc inh,MITF act,Wnt act
C/C(CC(C)C)=N\Nc1ccc(S(N)(=O)=O)cc1[N+](=O)[O-],9.6,12.7,9.3,1.1,-8.0,-0.3
Cc1cc(OCCn2cnc3ccccc3c2=O)ccc1[N+](=O)[O-],-2.4,2.5,-2.9,0.9,4.4,-0.6
Cc1ccnc(NC(=S)NC(=O)c2cccs2)c1,2.7,4.8,-68.5,-10.4,65.2,34.3*
Cc1cc(C)nc(Sc2ncnc(N)c2[N+](=O)[O-])n1,5.9,3.3,38.8,2.5,-36.1,-0.5
O=C1C=CC(=O)c2c(O)c(CO)c(CO)c(O)c21,.,-6.0,102.8*,-0.8,.,9.0
Cc1cc(CNC(=O)c2cc(COc3ccc(F)c(F)c3)on2)nn1C,-6.0,-6.5,-85.6,-5.1,86.4*,29.3
Oc1cccc(Nc2nc(O)c(/C=C3\C=Nc4ccccc43)s2)c1,2.2,-18.1,-43.3,0.4,47.1,34.6*
COC(=O)C1=C(C)N(Cc2ccc(C(F)(F)F)cc2)C(=NCc2ccc3c(c2)OCO3)NC1c1ccccc1 (stereo not given),.,.,.,.,.,-28.3
COc1cc(NC(=O)c2cc(-c3ccc4c(c3)OCO4)on2)cc(OC)c1OC,7.2,-29.2,40.5,2.7,-38.8,-3.1
COC(=O)C1=C(Nc2ccccc2NC(=O)c2ccccc2C(=O)O)CSC1,0.5,-0.8,7.6,1.2,-5.7,41.5*
CC(C)(C)OC(=O)[C@H](Cc1ccccc1)NC(=O)c1nc[nH]c1C(=O)N1CCc2ccccc2C1,.,5.9,0.2,32.7*,-1.6,-2.0
Nc1[nH]c(C(=O)c2ccccc2)c(-c2ccc3ccccc3c2)c1C(=O)NCc1ccc(-c2ccccc2)cc1,-1.2,.,.,.,.,-3.9
Cc1ccccc1CS(=O)(=O)c1nnc([C@H](CC(C)C)NC(=O)OC(C)(C)C)o1,3.8,?,83.6*,-18.6,-82.2,-2.6
COC(=O)[C@]12C[C@H](CC(=O)NCc3ccc(OC)c(OC)c3)C(=O)N(CCC3=CCCCC3)C1=C[C@H](COCc1ccccc1)O[C@@H]2C,.,.,.,.,.,-4.8
COc1nn(-c2ccccc2)c(=O)c(Cl)c1Cl,0.0,2.4,84.3*,-7.9,.,-9.1
Cc1c(C(=O)Nc2ccc(S(=O)(=O)N(C)C3CCN(C)CC3)cc2)oc2ccccc12,3.3,-5.6,-7.8,3.6,3.9,-3.3
Cc1cccc(N/N=C/c2ccc(C)s2)c1,-0.4,-12.7,-100.8,-1.6,104.3*,5.9
COc1cccc(C(=O)NC(=O)Nc2cc(C)on2)c1,0.0,7.5,-101.2,0.1,104.7*,11.4
COc1ccc(/C(N)=N/OC(=O)c2cccs2)cc1,-2.1,-12.8,-44.6,-11.1,60.9,39.5*
O=C(Nc1ccccc1N1CCN(C(=O)c2ccc(Cl)cc2)CC1)c1ccc([N+](=O)[O-])o1,1.1,-8.5,86.8*,20.5,-86.5,.
COc1ccc(N=Nc2ccc(O)c3ncccc23)cc1,.,104.0*,68.8*,-10.6,-69.2,11.0
COc1ccc(-n2ncc3c(NCc4cccnc4)ncnc32)cc1,-2.0,29.4,-63.2,-8.3,67.6,43.4*
Cc1nc2ccc(NC(=O)c3cncc(Br)c3)cc2s1,16.0,16.1,-91.9,-9.9,92.5*,18.1
O=C(OCc1nc2ccsc2c(=O)[nH]1)c1ccc(Cl)nc1,-0.2,-28.7,11.1,1.3,-8.5,41.3*
Cc1ccc(Sc2c(O)c3ccccc3n(C)c2=O)cc1,-23.0,.,-9.0,-0.2,6.8,-5.4
CCCC(=O)N1CCN(c2ccc(NC(=O)c3ccc([N+](=O)[O-])o3)cc2Cl)CC1,.,-49.2,90.7*,3.1,-90.2,-21.7
Cc1ccc(NC(=O)c2cc(-c3ccco3)on2)cc1,-3.9,-1.5,-81.6,4.0,89.6*,.
